Laboratory results taken from PubChem BioAssay (NCI).
This is part of a sample that, as a whole, favours compounds with a hit. Of some 79,000 tested, about 15% had one in any assay. Rule as the data show it: active = growth inhibition above about 70%; inactive = the rest.

Experiments:
[1] = NCI Yeast Anticancer Drug Screen. Data for the rad50 strain (AID 155);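 also: 0% = growth of vehicle-only cultures of the same strain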; conditions: S. cerevisiae rad50 strain growth inhibition; at 50.0 µM; stronger effect = higher value
Outline: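 Genetically altered yeast (DNA repair pathway); compound treatment; growth inhibition vs vehicle ctrl.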

[2] = NCI Yeast Anticancer Drug Screen. Data for the mec2-1 strain (AID 157); conditions: S. cerevisiae mec2-1 strain, at 50.0 µM, stronger effect = higher value
Outline: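 Yeast mec2-1 mutant treated with compound. Readout: growth inhibition vs vehicle controls.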

[3] = NCI Yeast Anticancer Drug Screen. Data for the sgs1 mgt1 strain (AID 161);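 also: 0% = growth of cultures given vehicle only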; conditions: S. cerevisiae sgs1 mgt1 strain, at 50.0 µM, stronger effect = higher value
Outline: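 Test agents were incubated with a DNA-repair-mutant yeast strain. Growth was then read and compared against vehicle-treated controls.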

[4] = NCI Yeast Anticancer Drug Screen. Data for the cln2 rad14 strain (AID 165);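 also: 0% = growth equal to vehicle treated cultures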; conditions: S. cerevisiae cln2 rad14 strain, at 50.0 µM, stronger effect = higher value
Outline: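 cln2 rad14 yeast strain; compound exposure; growth inhibition read vs vehicle controls.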

[5] = NCI Yeast Anticancer Drug Screen. Data for the bub3 strain (AID 167); conditions: S. cerevisiae bub3 mutant strain, at 50.0 µM, stronger effect = higher value
Outline: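 Yeast carrying a defined mutation is treated with each compound, and growth is compared with that of vehicle-exposed cells to give inhibition.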

[6] = NCI Yeast Anticancer Drug Screen. Data for the mlh1 rad18 strain (AID 175); conditions: S. cerevisiae mlh1 rad18 strain growth inhibition; at 50.0 µM; stronger effect = higher value
Outline: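 Yeast w/ defined DNA-repair lesions; compound exposure; growth vs vehicle controls → % inhibition.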

Measured: growth inhibition

N#CCC(N)C(=O)O (stereo not drawn)
inactive: [1] 0.7% | [2] -11.1% | [3] -11.8% | [4] -34.4% | [5] -9.2% | [6] 8.65%

CC(=O)OC(c1ccccc1Cl)C(Cl)(Cl)Cl (stereo not drawn)
inactive: [1] -16.9% | [2] -9.35% | [3] -4.65% | [4] -39.9% | [5] -14.2% | [6] -5.55%

CCOP(=O)(OCC)OP(=O)(OCC)OCC
inactive: [1] -9.35% | [2] -29.6% | [3] -42.7% | [4] -10.1% | [5] -49.4% | [6] -13.4%

O=S(=O)(O)C1CCC(O)C2[N-]CCCC21.O=S(=O)(O)C1CCC(O)C2[N-]CCCC21.[Zn+2] (stereo not drawn)
inactive: [1] 1.75% | [2] 0.9% | [3] 6.2% | [4] 25.8% | [5] -10.7% | [6] 5.05%

COc1ccc(C(CC(=O)O)CC(=O)N(CCCl)CCCl)cc1C (stereo not drawn)
inactive: [1] 64% | [2] 25.6% | [3] 17% | [4] 27.1% | [5] 63.7% | [6] 24.4%

Cc1cc[n+](CCc2ccccc2)cc1
inactive: [1] 7.95% | [2] 15.1% | [3] 15.2% | [4] -8.35% | [5] 8.75% | [6] 9.6%

C/C(CC(C)(C)N1CC1)=N\N
inactive: [1] -19.7% | [2] -12.8% | [3] -7.75% | [4] -20.1% | [5] -7.95% | [6] -8.95%

CSC(SC)=C(C(=O)O)P(=O)(O)O
inactive: [1] -32.4% | [2] -3.05% | [3] -8.2% | [4] 19.1% | [5] -9.8% | [6] -16.6%

CO[C@H]1C[C@H](O[C@H]2CC[C@@]3(C)[C@H](CC[C@@H]4[C@@H]3CC[C@]3(C)[C@@H](C5=CC(=O)OC5)CC[C@]43O)C2)O[C@H](C)[C@H]1O
inactive: [1] 33.2% | [2] 5.95% | [3] 17.8% | [4] 23.1% | [5] 14.6% | [6] -49%

CCCCN1CCC2(C)c3cc(O)ccc3CC1C2CC (stereo not drawn)
inactive: [1] 6.8% | [2] 9.5% | [3] 4.4% | [4] -46.6% | [5] 11.3% | [6] 12.7%

Cc1ccc(NC(=O)/C=C/c2ccc([N+](=O)[O-])cc2)cc1S(=O)(=O)F
inactive: [1] -2.05% | [2] 27.9% | [3] 30% | [4] -5.6% | [5] 45% | [6] 15.2%

NC(Cc1c[nH]c2cc([N+](=O)[O-])ccc12)C(=O)O (stereo not drawn)
inactive: [1] 13.8% | [2] 2.15% | [3] -33.9% | [4] -7.45% | [5] -43% | [6] -0.25%

CCC1C(=O)OCC1Cc1cncn1C (stereo not drawn)
inactive: [1] -11.3% | [2] -8.4% | [3] -17.9% | [4] 0.55% | [5] -9.95% | [6] -17.9%

CCCCCCCC(=O)O.[Sn]
inactive: [1] -2.25% | [2] -7.35% | [3] -9.6% | [4] -45.9% | [5] 12.1% | [6] -19%

CCCC(=O)OC1C(c2ccc(=O)oc2)C2(C)CCC3C(CCC4CC(OC(C)=O)CCC43C)C23OC13 (stereo not drawn)
inactive: [1] 1.55% | [2] -16.9% | [3] 1.5% | [4] 9.6% | [5] -5.95% | [6] 0.2%

OCCC[n+]1cccc2ccccc21
inactive: [1] -11.2% | [2] 9.25% | [3] 1.1% | [4] -41.6% | [5] 0.95% | [6] -1.7%

O=[N+]([O-])OC(c1ccncc1)C(O[N+](=O)[O-])c1ccncc1 (stereo not drawn)
inactive: [1] 7.7% | [2] -2.35% | [3] -6.25% | [4] 16.9% | [5] -5.3% | [6] 21.3%

C[C@]12CCC(=O)C[C@@H]1CC[C@@H]1[C@@H]2CC[C@]2(C)[C@@H](OC(=O)N(CCCl)N=O)CC[C@@H]12
inactive: [1] 36.8% | [2] 33.8% | [3] 24.5% | [4] 55.2% | [5] 29.9% | [6] 60.1%

Cc1cccc(CCl)c1
inactive: [1] -7.05% | [2] -46.3% | [3] -23.3% | [4] -0.45% | [5] -40.9% | [6] -23.4%

CCCCCCCCCCC(O)[C@H]1CCC(C2CC[C@H]([C@H](O)CCCCCCCCCCC(O)CC3=CC(C)OC3=O)O2)O1 (stereo partly drawn)
inactive: [1] 2.15% | [2] -5.15% | [3] -13.3% | [4] -10.7% | [5] 0.85% | [6] 5.2%

O=c1ccn(C2OC(CO)C(O)C2[Se]c2ccccc2)c(=O)[nH]1 (stereo not drawn)
inactive: [1] 4% | [2] -9.45% | [3] 16.8% | [4] 6.05% | [5] 7.2% | [6] 27.1%

COC(=O)/C=C/c1ccc(Cl)cc1
inactive: [1] -7% | [2] -1.8% | [3] 0.5% | [4] -36.5% | [5] -10.2% | [6] -7.4%

NC(Cc1ccc2c(c1)OCO2)c1ccccc1 (stereo not drawn)
inactive: [1] -0.1% | [2] 9.05% | [3] 3.25% | [4] -27.3% | [5] 0.45% | [6] 4.45%

O=S1(=O)OCCOS(=O)(=O)C1(Cl)Cl
inactive: [1] -32.6% | [2] -41.5% | [3] -18% | [4] -11.4% | [5] -31.6% | [6] -8.65%

CCCCCCCCP(=O)(O)OP(=O)(O)OCC1OC(n2ccc(N)nc2=O)C(O)C1O (stereo not drawn)
inactive: [1] -11.2% | [2] -20.1% | [3] -9.55% | [4] 7.15% | [5] -12.2% | [6] -9%

CC(C)CCCC(C)C1CCC2C3CC=C4CC([Se][As](C)C)CCC4(C)C3CCC12C (stereo not drawn)
inactive: [1] 11.1% | [2] -0.1% | [3] 8.55% | [4] 14.7% | [5] 0.6% | [6] -7.4%

CCC1(c2ccc(C)cc2)C(=O)NC(=S)NC1=O
inactive: [1] 6.1% | [2] -8.15% | [3] 17.2% | [4] 28.6% | [5] 14% | [6] 11.8%

CC[As](=O)(O)CCCc1ccccc1
inactive: [1] 5.55% | [2] 32.9% | [3] 14.9% | [4] 3.1% | [5] -0.15% | [6] -2.05%

ClCc1cccnc1
inactive: [1] 16.9% | [2] -2.35% | [3] 5.25% | [4] 18.1% | [5] 3.6% | [6] 31.7%

[N-]=[N+]=C1C(=O)C2CC3CC1CC2C3 (stereo not drawn)
inactive: [1] -3.55% | [2] 12.7% | [3] -9.35% | [4] 8.55% | [5] 1.9% | [6] 1.5%

CC(CCOc1ccc2ccc(=O)oc2c1)C1=CC(=O)C(C)(C)O1 (stereo not drawn)
inactive: [1] -6.1% | [2] -8.3% | [3] 21.1% | [4] 0.05% | [5] -7.25% | [6] -44.1%

CC1(C)COP(=S)(SCCC#N)OC1
inactive: [1] -38.8% | [2] -7.1% | [3] 0.95% | [4] -29.4% | [5] 12.8% | [6] -0.55%

C[N+](C)(Cc1ccccc1[N+](=O)[O-])c1ccc(N(CCCl)CCCl)cc1
inactive: [1] -7.8% | [2] -8.15% | [3] -4.2% | [4] -16.7% | [5] -22.3% | [6] 12.6%

CCCCCCCC(N)CC(=O)O (stereo not drawn)
inactive: [1] -24.2% | [2] -44.2% | [3] -15.8% | [4] -0.7% | [5] -36.6% | [6] -8.05%

Cc1nc2ccccc2c(=O)n1-c1ccccc1Cl
inactive: [1] 7.15% | [2] -4.65% | [3] -6.75% | [4] 12.9% | [5] 15.9% | [6] 9.8%

Cc1ccc(C)c(NP(=O)(Nc2cc(C)ccc2C)N(CCCl)CCCl)c1
inactive: [1] 30.2% | [2] -4.4% | [3] 30.2% | [4] 8.1% | [5] 9.8% | [6] -8.55%

S=P12OCCC(CO1)O2 (stereo not drawn)
inactive: [1] 8.2% | [2] -9.35% | [3] 3.85% | [4] -23.8% | [5] -8.15% | [6] -3.15%

O=C(Nc1ccccc1)Nc1ccc(N(CCCl)CCCl)cc1
inactive: [1] 21.8% | [2] 18.6% | [3] 10.8% | [4] 13.5% | [5] 13.7% | [6] 31.8%
